Data: the supplement of paper PMC11732987, “Enantioselective OTUD7B fragment discovery through chemoproteomics screening and high-throughput optimisation” (Communications Chemistry, 2025)

What was measured:
Experiment in all cases: log2 ratio of Biotin-Ahx-Ub-VS probe labelling (fragment/DMSO); higher = less target engagement (more negative = stronger competition), active = hit call of the paper (q ≤ 0.05, log2 ratio ≤ -1)
Details in all cases: compound concentration: 200 uM; treatment time: 3 h
[1] = biological target: USP34 (UniProt Q70CQ2)
Summary of the method: (§1)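 Triplicate samples of HEK293T lysate, 495 µg each, received fragment at 200 µM or vehicle for 3 h, followed by Biotin-Ahx-Ub-VS (0.5 µM final) for 1 h. After NeutrAvidin enrichment of labelled DUBs and LysC/trypsin digestion, peptides were run by diaPASEF LC-MS/MS. The values are average log2 fragment/vehicle ratios from global-median-normalised Spectronaut label-free quantities, tested by unpaired t-test on proteins having ≥2 unique peptides.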

[2] = biological target: T1, USP36 (UniProt Q9P275)
T1 sequence (whole entry): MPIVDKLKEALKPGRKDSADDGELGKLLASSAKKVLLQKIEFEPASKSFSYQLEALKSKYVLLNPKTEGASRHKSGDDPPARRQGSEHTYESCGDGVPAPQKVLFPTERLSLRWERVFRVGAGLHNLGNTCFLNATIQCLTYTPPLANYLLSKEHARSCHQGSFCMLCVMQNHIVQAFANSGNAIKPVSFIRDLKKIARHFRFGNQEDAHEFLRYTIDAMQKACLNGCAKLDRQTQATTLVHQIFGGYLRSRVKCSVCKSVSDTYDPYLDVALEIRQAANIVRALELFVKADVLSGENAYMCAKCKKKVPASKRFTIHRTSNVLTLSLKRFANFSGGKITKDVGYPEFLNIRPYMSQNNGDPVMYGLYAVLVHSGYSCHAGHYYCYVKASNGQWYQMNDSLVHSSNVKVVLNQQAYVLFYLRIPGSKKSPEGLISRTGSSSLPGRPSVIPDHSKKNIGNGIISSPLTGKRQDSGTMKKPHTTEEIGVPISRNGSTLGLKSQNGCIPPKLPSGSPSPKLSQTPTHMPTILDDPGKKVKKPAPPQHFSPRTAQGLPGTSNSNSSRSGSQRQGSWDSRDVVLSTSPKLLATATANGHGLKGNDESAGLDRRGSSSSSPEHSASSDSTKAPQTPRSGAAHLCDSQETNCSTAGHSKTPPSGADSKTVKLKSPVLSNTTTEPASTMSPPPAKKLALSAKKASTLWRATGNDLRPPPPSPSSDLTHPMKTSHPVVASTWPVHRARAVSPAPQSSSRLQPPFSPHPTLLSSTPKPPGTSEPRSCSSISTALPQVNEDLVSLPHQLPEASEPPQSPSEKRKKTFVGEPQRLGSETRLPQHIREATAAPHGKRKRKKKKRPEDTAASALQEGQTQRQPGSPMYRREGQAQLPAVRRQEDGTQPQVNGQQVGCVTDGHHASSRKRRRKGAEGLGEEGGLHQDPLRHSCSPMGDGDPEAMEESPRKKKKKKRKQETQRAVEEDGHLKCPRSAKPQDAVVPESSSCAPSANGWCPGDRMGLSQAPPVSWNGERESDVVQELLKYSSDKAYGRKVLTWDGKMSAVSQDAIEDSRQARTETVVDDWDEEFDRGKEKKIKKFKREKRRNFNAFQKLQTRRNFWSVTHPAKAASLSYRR
Summary of the method: as §1

[3] = biological target: T2, USP38 (UniProt Q8NB14)
T2 sequence (whole entry): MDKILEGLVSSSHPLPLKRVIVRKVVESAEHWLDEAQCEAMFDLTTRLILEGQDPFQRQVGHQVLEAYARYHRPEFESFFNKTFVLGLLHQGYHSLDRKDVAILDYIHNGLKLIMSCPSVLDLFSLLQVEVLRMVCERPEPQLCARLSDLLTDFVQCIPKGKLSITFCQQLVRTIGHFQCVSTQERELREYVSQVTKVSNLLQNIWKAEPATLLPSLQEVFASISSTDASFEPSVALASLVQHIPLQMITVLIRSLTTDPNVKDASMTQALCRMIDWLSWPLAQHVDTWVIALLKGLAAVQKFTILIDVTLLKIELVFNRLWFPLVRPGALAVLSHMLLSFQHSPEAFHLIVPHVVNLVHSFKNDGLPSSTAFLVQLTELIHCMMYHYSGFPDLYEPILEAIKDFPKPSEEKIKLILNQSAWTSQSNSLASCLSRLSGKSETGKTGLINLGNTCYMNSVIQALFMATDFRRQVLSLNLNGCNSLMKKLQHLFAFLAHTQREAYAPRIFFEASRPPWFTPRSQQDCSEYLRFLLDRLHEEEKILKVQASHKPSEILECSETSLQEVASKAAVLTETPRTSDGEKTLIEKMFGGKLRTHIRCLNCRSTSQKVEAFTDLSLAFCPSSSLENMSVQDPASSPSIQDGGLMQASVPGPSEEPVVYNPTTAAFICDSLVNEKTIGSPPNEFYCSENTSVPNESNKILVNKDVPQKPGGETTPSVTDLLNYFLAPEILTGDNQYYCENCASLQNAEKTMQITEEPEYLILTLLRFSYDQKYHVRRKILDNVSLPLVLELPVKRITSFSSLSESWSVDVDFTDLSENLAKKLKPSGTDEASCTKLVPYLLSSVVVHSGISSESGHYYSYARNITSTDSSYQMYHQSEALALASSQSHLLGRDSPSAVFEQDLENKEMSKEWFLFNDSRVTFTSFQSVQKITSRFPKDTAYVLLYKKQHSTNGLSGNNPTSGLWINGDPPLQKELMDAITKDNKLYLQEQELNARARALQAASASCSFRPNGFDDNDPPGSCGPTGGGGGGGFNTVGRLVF
Summary of the method: as §1

[4] = biological target: T3, USP39 (UniProt Q53GS9)
T3 sequence (whole entry): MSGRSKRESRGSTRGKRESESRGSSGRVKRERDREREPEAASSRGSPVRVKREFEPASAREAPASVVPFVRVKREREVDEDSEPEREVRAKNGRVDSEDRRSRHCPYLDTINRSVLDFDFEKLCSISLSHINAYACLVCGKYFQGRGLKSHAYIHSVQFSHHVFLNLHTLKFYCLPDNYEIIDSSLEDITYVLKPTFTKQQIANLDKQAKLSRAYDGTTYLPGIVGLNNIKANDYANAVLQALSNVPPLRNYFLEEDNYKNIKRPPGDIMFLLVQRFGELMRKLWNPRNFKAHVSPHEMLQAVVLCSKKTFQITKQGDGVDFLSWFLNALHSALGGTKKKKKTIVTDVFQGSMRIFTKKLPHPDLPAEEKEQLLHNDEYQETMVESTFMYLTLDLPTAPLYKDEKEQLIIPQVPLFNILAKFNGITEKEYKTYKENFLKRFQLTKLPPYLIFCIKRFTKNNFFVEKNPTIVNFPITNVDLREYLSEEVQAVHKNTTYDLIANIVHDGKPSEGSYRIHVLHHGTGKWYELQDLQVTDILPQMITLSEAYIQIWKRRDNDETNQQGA
Summary of the method: as §1

[5] = biological target: T4, USP4 (UniProt Q13107)
T4 sequence (whole entry): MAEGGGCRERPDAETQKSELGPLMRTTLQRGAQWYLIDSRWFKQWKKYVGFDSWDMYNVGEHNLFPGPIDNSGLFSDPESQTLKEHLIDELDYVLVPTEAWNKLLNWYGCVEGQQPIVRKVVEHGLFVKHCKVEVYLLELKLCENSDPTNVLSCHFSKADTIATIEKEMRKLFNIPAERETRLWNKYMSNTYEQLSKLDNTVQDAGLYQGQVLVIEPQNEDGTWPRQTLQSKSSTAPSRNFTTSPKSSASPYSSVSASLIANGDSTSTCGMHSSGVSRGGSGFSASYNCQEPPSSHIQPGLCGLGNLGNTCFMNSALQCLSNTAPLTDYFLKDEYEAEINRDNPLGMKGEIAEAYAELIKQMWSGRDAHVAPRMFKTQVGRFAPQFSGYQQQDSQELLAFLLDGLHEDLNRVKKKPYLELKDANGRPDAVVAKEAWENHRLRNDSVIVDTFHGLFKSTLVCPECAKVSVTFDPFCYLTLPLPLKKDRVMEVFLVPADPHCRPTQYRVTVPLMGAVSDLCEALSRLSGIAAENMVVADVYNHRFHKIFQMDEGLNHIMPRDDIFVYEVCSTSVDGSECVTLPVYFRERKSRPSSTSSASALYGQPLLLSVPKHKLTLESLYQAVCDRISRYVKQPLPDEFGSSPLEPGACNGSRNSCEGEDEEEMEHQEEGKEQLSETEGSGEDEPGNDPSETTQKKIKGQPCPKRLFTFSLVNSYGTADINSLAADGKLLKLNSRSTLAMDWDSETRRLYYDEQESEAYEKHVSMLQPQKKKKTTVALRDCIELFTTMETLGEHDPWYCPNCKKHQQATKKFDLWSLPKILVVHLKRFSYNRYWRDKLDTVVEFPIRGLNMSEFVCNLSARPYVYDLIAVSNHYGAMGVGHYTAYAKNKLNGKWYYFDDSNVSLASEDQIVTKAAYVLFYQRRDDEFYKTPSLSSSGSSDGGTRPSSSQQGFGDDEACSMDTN
Summary of the method: as §1

Measured: log2 ratio of Biotin-Ahx-Ub-VS probe labelling

USP34, sequence (Q70CQ2 whole entry, the tested form may be a part): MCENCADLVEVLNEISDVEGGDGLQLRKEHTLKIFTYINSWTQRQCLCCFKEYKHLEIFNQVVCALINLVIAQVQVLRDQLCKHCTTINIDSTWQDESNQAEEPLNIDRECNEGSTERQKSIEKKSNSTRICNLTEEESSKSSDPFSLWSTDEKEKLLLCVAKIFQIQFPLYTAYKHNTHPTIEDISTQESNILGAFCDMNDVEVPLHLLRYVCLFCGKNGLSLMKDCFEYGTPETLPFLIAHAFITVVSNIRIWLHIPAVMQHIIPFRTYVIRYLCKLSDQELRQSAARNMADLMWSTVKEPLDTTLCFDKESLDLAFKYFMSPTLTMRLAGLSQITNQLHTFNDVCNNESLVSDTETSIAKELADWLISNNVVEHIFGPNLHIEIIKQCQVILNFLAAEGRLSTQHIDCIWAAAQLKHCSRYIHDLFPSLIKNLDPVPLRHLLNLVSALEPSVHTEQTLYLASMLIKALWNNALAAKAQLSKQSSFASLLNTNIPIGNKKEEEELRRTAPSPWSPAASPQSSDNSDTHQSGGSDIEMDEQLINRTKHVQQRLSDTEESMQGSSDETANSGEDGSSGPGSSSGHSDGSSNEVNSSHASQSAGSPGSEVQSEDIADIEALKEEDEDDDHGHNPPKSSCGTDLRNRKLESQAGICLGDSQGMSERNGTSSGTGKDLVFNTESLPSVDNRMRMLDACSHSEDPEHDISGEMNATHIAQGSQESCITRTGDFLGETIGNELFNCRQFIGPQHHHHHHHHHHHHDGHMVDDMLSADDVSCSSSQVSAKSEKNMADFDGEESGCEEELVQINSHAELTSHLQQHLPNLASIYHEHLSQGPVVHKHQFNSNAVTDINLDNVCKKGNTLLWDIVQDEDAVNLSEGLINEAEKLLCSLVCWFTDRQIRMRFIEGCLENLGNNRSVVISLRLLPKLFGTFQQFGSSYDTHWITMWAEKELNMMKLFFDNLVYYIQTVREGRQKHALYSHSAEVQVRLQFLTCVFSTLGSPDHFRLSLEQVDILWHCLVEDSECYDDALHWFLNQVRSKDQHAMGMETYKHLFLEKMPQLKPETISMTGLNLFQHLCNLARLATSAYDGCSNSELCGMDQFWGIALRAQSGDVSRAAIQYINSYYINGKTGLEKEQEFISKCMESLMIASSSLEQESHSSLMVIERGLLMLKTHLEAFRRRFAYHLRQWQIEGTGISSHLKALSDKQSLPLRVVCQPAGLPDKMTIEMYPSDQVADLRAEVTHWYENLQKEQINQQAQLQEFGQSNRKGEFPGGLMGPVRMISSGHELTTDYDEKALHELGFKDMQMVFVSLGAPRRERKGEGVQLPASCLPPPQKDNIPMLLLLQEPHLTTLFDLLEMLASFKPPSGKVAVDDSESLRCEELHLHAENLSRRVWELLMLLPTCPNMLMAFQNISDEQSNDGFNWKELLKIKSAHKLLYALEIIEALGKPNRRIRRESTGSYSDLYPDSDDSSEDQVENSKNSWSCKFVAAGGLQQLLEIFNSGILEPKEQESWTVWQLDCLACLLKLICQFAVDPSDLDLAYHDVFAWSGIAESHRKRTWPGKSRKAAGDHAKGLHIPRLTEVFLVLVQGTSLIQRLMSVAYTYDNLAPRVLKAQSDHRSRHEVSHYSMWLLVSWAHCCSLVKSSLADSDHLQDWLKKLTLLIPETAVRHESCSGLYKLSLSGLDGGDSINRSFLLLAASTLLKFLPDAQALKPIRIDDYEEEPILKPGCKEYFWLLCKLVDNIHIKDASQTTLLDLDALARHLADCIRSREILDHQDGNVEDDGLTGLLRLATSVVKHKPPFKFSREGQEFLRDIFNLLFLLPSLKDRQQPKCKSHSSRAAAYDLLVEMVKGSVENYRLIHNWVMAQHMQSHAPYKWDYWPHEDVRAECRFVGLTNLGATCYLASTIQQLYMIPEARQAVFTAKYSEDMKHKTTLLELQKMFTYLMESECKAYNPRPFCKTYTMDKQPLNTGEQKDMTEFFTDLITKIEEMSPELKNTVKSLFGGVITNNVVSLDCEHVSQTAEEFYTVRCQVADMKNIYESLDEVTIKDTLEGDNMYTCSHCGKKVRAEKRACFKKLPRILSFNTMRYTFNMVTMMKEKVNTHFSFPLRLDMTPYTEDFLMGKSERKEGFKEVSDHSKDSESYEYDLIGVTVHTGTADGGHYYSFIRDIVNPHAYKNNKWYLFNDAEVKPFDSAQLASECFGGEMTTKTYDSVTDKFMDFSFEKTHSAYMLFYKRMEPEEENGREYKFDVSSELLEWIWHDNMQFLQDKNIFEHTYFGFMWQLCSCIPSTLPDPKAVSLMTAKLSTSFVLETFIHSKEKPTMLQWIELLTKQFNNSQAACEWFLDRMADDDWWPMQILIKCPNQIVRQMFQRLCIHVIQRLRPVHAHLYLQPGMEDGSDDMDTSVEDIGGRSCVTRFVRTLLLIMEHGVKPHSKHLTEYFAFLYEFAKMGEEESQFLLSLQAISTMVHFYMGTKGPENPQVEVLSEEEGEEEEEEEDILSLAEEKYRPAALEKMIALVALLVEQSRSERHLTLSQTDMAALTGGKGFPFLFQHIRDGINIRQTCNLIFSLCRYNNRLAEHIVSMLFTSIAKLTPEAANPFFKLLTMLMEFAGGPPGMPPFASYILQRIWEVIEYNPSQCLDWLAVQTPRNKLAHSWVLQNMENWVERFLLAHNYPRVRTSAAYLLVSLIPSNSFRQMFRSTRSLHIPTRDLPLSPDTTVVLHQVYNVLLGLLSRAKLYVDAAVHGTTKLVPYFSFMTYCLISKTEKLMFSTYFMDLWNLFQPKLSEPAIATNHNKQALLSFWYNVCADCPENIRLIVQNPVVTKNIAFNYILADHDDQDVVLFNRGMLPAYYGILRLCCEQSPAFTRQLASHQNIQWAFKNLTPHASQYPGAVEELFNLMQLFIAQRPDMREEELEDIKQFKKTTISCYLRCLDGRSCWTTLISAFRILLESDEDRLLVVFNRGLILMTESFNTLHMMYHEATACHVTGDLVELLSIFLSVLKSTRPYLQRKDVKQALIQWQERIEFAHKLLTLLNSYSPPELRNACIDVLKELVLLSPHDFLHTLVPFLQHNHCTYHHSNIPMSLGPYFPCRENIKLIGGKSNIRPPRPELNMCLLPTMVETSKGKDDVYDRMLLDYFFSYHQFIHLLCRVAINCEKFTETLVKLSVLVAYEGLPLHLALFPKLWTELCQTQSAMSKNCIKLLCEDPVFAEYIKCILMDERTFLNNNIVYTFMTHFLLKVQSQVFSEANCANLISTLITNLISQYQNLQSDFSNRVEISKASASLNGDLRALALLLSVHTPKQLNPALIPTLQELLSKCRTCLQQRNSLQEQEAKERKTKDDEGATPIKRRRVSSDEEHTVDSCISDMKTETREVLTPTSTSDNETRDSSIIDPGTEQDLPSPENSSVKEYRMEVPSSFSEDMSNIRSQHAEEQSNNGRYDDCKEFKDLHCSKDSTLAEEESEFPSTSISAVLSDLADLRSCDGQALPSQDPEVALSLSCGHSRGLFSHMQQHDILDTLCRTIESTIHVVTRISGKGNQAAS

Cl.Cn1c(CNC(=O)CCl)nc2cccnc21
inactive: [1] -0.174 | [2] -0.125 | [3] 0.0315 | [4] 0.234 | [5] -0.102
